The source made the active and inactive calls. Calls follow the shape of the full dose curve.

Holding throughout (assay): Confirmatory Screen for Target Class Profiling of Small Molecule Inhibitors of Methyltransferases (AID 1745852); as to activity change, negative = inhibition: % is scaled to controls: 0 for no effect and ±100 for the full control effect
Test [1] has as its target Catechol O-methyltransferase (Homo sapiens) (UniProt P21964). Conditions: MTase-Glo luminescence, SAH detection, recombinant enzyme; measured here: COMT max response; stronger effect = lower value.
The target in test [2] is Guanidinoacetate N-methyltransferase (Homo sapiens) (UniProt Q14353). Conditions: MTase-Glo luminescence, SAH detection, recombinant enzyme; activity change, negative = inhibition: at 57.3 µM (top of the series) unless noted; series mostly up to 57.3 µM.
In test [3] the target is Nicotinamide N-methyltransferase (Homo sapiens) (UniProt P40261). Conditions: MTase-Glo luminescence, SAH detection, recombinant enzyme; measured here: NNMT max response; stronger effect = lower value.
Chain of Nicotinamide N-methyltransferase (Homo sapiens) (P40261 whole entry, looked up): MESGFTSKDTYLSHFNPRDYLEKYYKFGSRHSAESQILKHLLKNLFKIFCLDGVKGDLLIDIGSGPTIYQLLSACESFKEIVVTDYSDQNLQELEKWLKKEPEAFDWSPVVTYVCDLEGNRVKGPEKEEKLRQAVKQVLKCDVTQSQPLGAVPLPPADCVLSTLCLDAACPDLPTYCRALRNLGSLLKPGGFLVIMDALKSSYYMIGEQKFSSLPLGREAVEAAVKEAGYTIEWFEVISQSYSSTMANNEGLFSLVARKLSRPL
In test [4] the target is Phenylethanolamine N-methyltransferase (Homo sapiens) (UniProt P11086). Conditions: MTase-Glo luminescence, SAH detection, recombinant enzyme; measured here: PNMT max response; stronger effect = lower value.
Chain of Phenylethanolamine N-methyltransferase (Homo sapiens) (P11086 whole entry, looked up): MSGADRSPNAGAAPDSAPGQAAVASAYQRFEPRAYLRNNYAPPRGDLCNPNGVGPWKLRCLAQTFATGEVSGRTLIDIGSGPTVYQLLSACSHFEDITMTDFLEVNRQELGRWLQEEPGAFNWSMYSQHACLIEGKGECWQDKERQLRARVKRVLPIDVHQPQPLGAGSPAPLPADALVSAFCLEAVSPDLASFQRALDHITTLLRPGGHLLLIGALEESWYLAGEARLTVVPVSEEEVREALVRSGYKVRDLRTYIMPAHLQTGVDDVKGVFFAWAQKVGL
Potency is read from the fitted curve at half-maximal effect.

Chain of Catechol O-methyltransferase (Homo sapiens) (P21964 whole entry, looked up): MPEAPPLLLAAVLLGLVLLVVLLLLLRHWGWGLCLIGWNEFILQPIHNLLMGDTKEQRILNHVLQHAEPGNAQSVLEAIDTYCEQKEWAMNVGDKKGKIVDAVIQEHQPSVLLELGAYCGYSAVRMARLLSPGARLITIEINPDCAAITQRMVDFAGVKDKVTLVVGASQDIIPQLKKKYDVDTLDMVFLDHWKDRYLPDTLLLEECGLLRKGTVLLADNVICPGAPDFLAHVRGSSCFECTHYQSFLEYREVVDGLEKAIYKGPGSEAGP

On to `COc1ccc(CCN2C(=O)c3cc4occc4n3CC2(C)C(=O)NC2CCCCCC2)cc1OC` (stereo not given), for which the activity in test [1] was -3.67%; in test [3], -64.2%; in test [4], -5.31%. The activity change, negative = inhibition in test [2] is -1.83%.

Take `COc1cccc(N2C(=O)NC(=NC3CCCCC3)C23CCCN(CC2CCCCC2)C3)c1` (stereo not given): the activity in test [1] was -0.686%; in test [3], -50.3%; in test [4] it was 1.19%. Also, the activity change, negative = inhibition in test [2] amounted to 10.7%.

`COc1cc(F)ccc1-c1cc(-c2ccc(=O)[nH]c2)c2cncn2c1`: the activity in test [1] was -95.1%; in test [3] it was -11%; in test [4], -5.79%. In addition, the activity change, negative = inhibition in test [2] is -5.99% [at 85.7 µM].

On to `CC1CCCC(NC(=O)C2(C)Cn3c(cc4occc43)C(=O)N2Cc2ccco2)C1C` (stereo not given), for which the activity is -10.3% in test [1], -20.3% in test [3] and -11.1% in test [4]. Besides, the activity change, negative = inhibition in test [2] was -6.55%.

As to `Cn1c(=O)n(C)c2cc(S(=O)(=O)N3CCN(C4CCCCC4)CC3)ccc21`, the figures for the activity in test [1], in test [3] and in test [4] were -4.43%, -8.71% and -5.99%, respectively. Besides, in test [2], the activity change, negative = inhibition was -0.234%.

For `CCC1CCCCN1CCCNC(=O)Cn1ccc2cc(S(=O)(=O)N3CCCCC3)ccc21` (stereo not given), the activity in test [1] was 1.17%; in test [3] it was -2.34%; in test [4], -1.74%. Further, the activity change, negative = inhibition in test [2] worked out at 0%.

Take `COc1ccc(OC)c(CN2CCNc3cc(-c4ccnc(C)c4)ncc3C2)c1`: the results for the activity in test [1], in test [3] and in test [4] were 6.21%, -5.07% and 4.8%, respectively. Moreover, the activity change, negative = inhibition in test [2] stood at 6.12% [at 85.7 µM].

`CC(C)CCNC(=O)c1ccc2c(=O)[nH]c3c(C(=O)NC4CCCC4)sc(=S)n3c2c1`: the activity in test [1] was -37.7%; in test [3], -45.4%; in test [4] it was -38.7%. Further, in test [2], the Potency is 27.1 µM (active).

`Cn1c(=O)n(C)c2cc(S(=O)(=O)Nc3ccc(-c4nnc(-c5ccccc5)o4)c(Cl)c3)ccc21`: the activity in test [1] is -28.6%; in test [3], -40.4%; in test [4] it was -17.1%. Further, the activity change, negative = inhibition in test [2] is -7.85%.

For the compound `c1ccc(Cn2cc(CN3CCN(c4ccncc4)CC3)c(-c3cc4ccccc4o3)n2)cc1`, the figures for the activity in test [1], in test [3] and in test [4] were 5.39%, 1.15% and 6.65%, respectively. Further, the activity change, negative = inhibition in test [2] stood at 12.1%.

As to `CCCc1sc(NC(=O)C[C@H]2NC(=O)c3ccccc3NC2=O)nc1C(=O)OC`, the activity in test [1] is 4.16%; in test [3], -4.71%; in test [4], 3.73%. In addition, the activity change, negative = inhibition in test [2] was 2.83%.

With `CCOc1ccccc1CN1CCC(Cc2nc(-c3cccnc3)n[nH]2)C1` (stereo not given), the activity in test [1] was 2.59%; in test [3], -34.4%; in test [4], -0.0084%. Besides, the activity change, negative = inhibition in test [2] worked out at 0.265%.

As to `Cn1ncc2c(N3CCN(S(N)(=O)=O)CC3)nc(C3CCCC3)nc21`, the activity in test [1] was -8.84%; in test [3] it was -39.7%; in test [4] it was -18%. Moreover, the activity change, negative = inhibition in test [2] was -4.64%.

With `O=C(CCc1nnc2n(CCc3ccccc3)c(=O)c3ccccc3n12)N1CCC(N2CCCCC2)CC1`, the activity in test [1] was 4.18%; in test [3], -3.96%; in test [4], 0%. In test [2], the activity change, negative = inhibition worked out at 0.438%.

In the case of `Cc1cnc(C2CC2)n1C1CCN(S(=O)(=O)c2ccc3c(c2)OCCO3)CC1`, the activity in test [1] was -0.0283%; in test [3] it was -30.4%; in test [4] it was -0.889%. Besides, the activity change, negative = inhibition in test [2] was -2.25%.

On to `O=c1c2ccccc2n2c(-c3ccc(F)c(F)c3)nnc2n1Cc1ccccc1Cl`, for which the activity in test [1] is -2.11%; in test [3], -2.95%; in test [4], -3.63%. In addition, in test [2], the activity change, negative = inhibition turned out to be 0%.

On to `CN(C)CCOCC1(C)COc2ccc(C(=O)Nc3ccc4[nH]ccc4c3)cc2N1` (stereo not given), for which the activity in test [1] amounted to 1.58%; in test [3] it was 2.73%; in test [4], 0.534%. The activity change, negative = inhibition in test [2] is 9.89% [at 85.7 µM].

For `Cn1c(C(=O)NCCN2CCCCC2)cc2c1CCN(Cc1cccc(F)c1)C2`, the activity is 7.65% in test [1], 7.53% in test [3] and 7.04% in test [4]. In test [2], the activity change, negative = inhibition is 15.7%.

As to `CC(C)CCNC(=O)c1ccc2c(=O)[nH]c3c(C(=O)NC(C)C)sc(=S)n3c2c1`, the values for the activity in test [1], in test [3] and in test [4] were -37.8%, -37.9% and -33.6%, respectively. Moreover, in test [2], the Potency was 27.1 µM (active).

With `COc1cccc2c1OCCCN(c1cc(C3CC(O)C3)nc(N)n1)C2` (stereo not given), the figures for the activity in test [1], in test [3] and in test [4] were 5.04%, 3.54% and 4.23%, respectively. The activity change, negative = inhibition in test [2] stood at 6.51%.

Consider `Cc1ccc(NS(=O)(=O)c2ccc3c(c2)[C@H]2C=CC[C@H]2[C@@H](c2cccc(Cl)c2)N3)c(C)c1`, for which the activity was -11.2% in test [1], -16.4% in test [3] and -18.5% in test [4]. Further, the activity change, negative = inhibition in test [2] is -14.3%.

`Cc1cc(C)c(NS(=O)(=O)c2ccc3c(c2)n(C)c(=O)n3C)c(C)c1`: the activity is 0.505% in test [1], -39.4% in test [3] and 0.178% in test [4]. Moreover, in test [2], the activity change, negative = inhibition was 0%.

For the compound `CC1(C(=O)NC2CCCC2)Cn2c(c(-n3cccc3)c3ccccc32)C(=O)N1Cc1ccccn1` (stereo not given), the figures for the activity in test [1], in test [3] and in test [4] were 1.3%, -46.2% and 0%, respectively. In test [2], the activity change, negative = inhibition turned out to be 1.85%.

As for `Cc1ccc(C)c(N2CCN(C(=O)c3ccc4c(=O)[nH]c5c(C(=O)NC(C)C)sc(=S)n5c4c3)CC2)c1`, the activity was -41.7% in test [1], -76.8% in test [3] and -17.9% in test [4]. Further, the activity change, negative = inhibition in test [2] is -2.19%.

Regarding `O=C(NCCc1ccccc1)c1ccc(CN2C(=O)CCn3nc(-c4ccccc4)cc32)cc1`, the activity was -6.47% in test [1], -28.8% in test [3] and -5.57% in test [4]. Moreover, in test [2], the activity change, negative = inhibition came out at 0.906%.

On to `O=C(CCc1nnc2n(CCc3ccccc3)c(=O)c3ccccc3n12)NCCCN1CCCCC1`, for which the activity in test [1] was -0.192%; in test [3], 0.418%; in test [4], 0.873%. Also, the activity change, negative = inhibition in test [2] is 0%.

As to `COc1ccc(-c2[nH]ncc2CN2CC[C@H]3CC[C@@H](C2)N3)cc1`, the figures for the activity in test [1], in test [3] and in test [4] were 11.4%, 10.4% and 7.25%, respectively. Besides, the activity change, negative = inhibition in test [2] came to 7.93%.

Take `O=C1COc2ccc(-c3cccc(O)c3)nc2CN1Cc1ccc(C(F)(F)F)cc1`: the activity in test [1] is -39%; in test [3] it was -22.9%; in test [4], -51.9%. In test [2], the activity change, negative = inhibition is -7.53% [at 85.7 µM].

For `Cc1cc(-c2cc3c(cn2)N(C)CCN(C)C3)ccn1`, the values for the activity in test [1], in test [3] and in test [4] were 5.42%, 2.35% and 3.56%, respectively. Also, the activity change, negative = inhibition in test [2] worked out at 4.1% [at 114 µM].

On to `COc1ccc(-c2nnc3n(CCc4ccccc4)c(=O)c4ccccc4n23)c(OC)c1`, for which the activity was -4.93% in test [1], -9.89% in test [3] and -5.15% in test [4]. Also, the activity change, negative = inhibition in test [2] is -5.05%.

The record behind these values is PubChem BioAssay (NCATS).
